Results taken from the supplement of paper PMC6555819.

Key:
Assay in all cases: PBM binding z-score (relative to random genomic background probes); higher = stronger binding; sequences stand for … in GC…GCGATTGACAGCGTAGAATGAAGG
[1] = test system: RARb homodimer (NR concentration 270 nM)
Outline: (§1)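 Probes were double-stranded and carried 34-nt variable regions with direct-repeat seeds, single-nucleotide variants, half-site ablations and random human genomic background sequences, printed on custom Agilent 4×180K protein-binding microarrays. Arrays were incubated 1 h with ligand-free nuclear receptor dimers in PBS pH 7.4, 2% milk, 0.02% Triton X-100, 1 mM DTT, 0.2 mg/mL BSA and 0.4 mg/ml salmon testes DNA. Antibodies against each partner (one per run) detected binding, and scanned fluorescence was regression-normalized. Binding z-scores use the random background probes as reference.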

[2] = test system: RARg:RXRa (NR concentration 270 nM, RXRa partner concentration 90 nM)
Outline: as §1

[3] = test system: RARg homodimer (NR concentration 270 nM)
Outline: as §1

[4] = test system: RXRa DBDmut IVT, anti-RXR (DBD mutation: RXRa K156A/R161A, NR concentration 90 nM)
Outline: as §1

[5] = test system: RXRa homodimer (NR concentration 180 nM)
Outline: as §1

[6] = test system: THRa:RXRa (NR concentration 90 nM, RXRa partner concentration 90 nM)
Outline: as §1

[7] = test system: THRa homodimer (NR concentration 90 nM)
Outline: as §1

[8] = test system: VDR:RXRa (NR concentration 270 nM, RXRa partner concentration 90 nM)
Outline: as §1

[9] = test system: VDR homodimer (NR concentration 270 nM)
Outline: as §1

Row | Sequence | PBM binding z-score [1] | PBM binding z-score [2] | PBM binding z-score [3] | PBM binding z-score [4] | PBM binding z-score [5] | PBM binding z-score [6] | PBM binding z-score [7] | PBM binding z-score [8] | PBM binding z-score [9]
1 | TAGCCCAGGTCAGATCGGGCCAGTATACGCTATA | 2.03 | 2.82 | 3.39 | -0.536 | 1.77 | 4.22 | 0.917 | 0.983 | -0.0558
2 | CCTTACAGGTCACTGACAGGTTATAGCATTTGGA | 3.83 | 5.94 | 5.46 | 2.62 | 4.91 | 3.28 | 0.808 | 3.8 | 1.41
3 | GCTAGCAGGCCATTTGGGTCACTTAATGACGGGC | 1.82 | 0.913 | 1.22 | -0.0616 | 0.684 | 1.79 | 0.181 | 0.902 | 0.405
4 | CCTGCTAGGTCATGTTCAGCTAATCTACAGTATG | 2.65 | 3.26 | 3.95 | 2.42 | 2.13 | 2.51 | 1.08 | 1.48 | 0.754
5 | TCTATTAGTTGATTAGGGCGACCGAAACAGCGGA | 0.492 | 0.141 | 0.348 | 1.14 | 0.378 | 0.191 | 0.249 | 0.776 | 0.212
6 | GCTATTAGTTGCAAGGGCAACCGAATGATTCTCG | 1.12 | 0.13 | 0.552 | 0.914 | 0.35 | 0.666 | 0.326 | – | 0.363
7 | ATATCTAGGTAAAGTTCAGTGAAAGATCGATAGA | 2.45 | 2.04 | 2.43 | 1.6 | 1.53 | 1.33 | 0.34 | – | 1.78
8 | CGTCAAAGTTCAGGGTAACGTAACAGAAAGCAGC | 3.13 | 4.04 | 4.74 | 3.74 | 2.91 | 2.14 | 0.495 | 2.8 | 2.51
9 | CGAACGAGTGCATGAGTTGATAGCAAATGCCGAT | -0.322 | 0.343 | 0.307 | 3.2 | 0.414 | -0.0112 | -0.726 | 1.58 | 2.6
10 | CCGGACAGGTGAGAAGGTAACTCAGCCTCGATTA | 0.613 | 0.4 | 0.787 | -0.0237 | 0.117 | 0.16 | 0.35 | – | -0.222
11 | AGTCAAAGTTCATCTAGGTAGCGTAAGATATGCT | 3.79 | 5.6 | 5.81 | 4.63 | 4.48 | 2.62 | -0.478 | 4.94 | 5.34
12 | CCTATTAGTTGAACATAAGGGCAACCGAAGCTCG | 1.97 | 1.48 | 1.14 | 0.521 | 0.64 | 2.06 | 1.04 | 0.603 | 0.571
13 | GCTCGGAGGACAAGATCAGAGCTTTGTCCGTAGA | -0.303 | -0.459 | 0.204 | -0.708 | -0.639 | 0.191 | -0.651 | -0.806 | -0.587
14 | GTACCAAGGTGAATATGTCGTTGATGAGTAGGCG | 0.432 | 0.746 | 0.888 | -0.0689 | 0.5 | 1.34 | 0.837 | -0.0532 | 0.112
15 | ACAGACAGGTGAGTGAGGGTAACTCAGCTGGACG | 0.68 | 0.525 | 0.533 | -0.362 | 0.572 | 1.63 | 0.184 | 2 | 0.0737
16 | TCTATTAGTTGAAGGGGAACCGACGAGTCCGTTT | 0.0488 | 0.44 | 0.17 | 2.05 | 0.673 | 0.226 | 0.565 | – | 1.61
17 | CGAACTAGGTCAAGCACAGTGAATCTCCGCACGC | 2.96 | 4.27 | 4.61 | 1.82 | 2.84 | 2.72 | 1.27 | 1.43 | 0.357
18 | TCGAGTAGGTTAGTCGGGGCATTCAGCCAACATA | 0.309 | -0.257 | -0.115 | 0.217 | -0.227 | 0.885 | -0.0985 | 2.07 | 0.0153
19 | AATACAGGGCCATCGTAGGCCAGAGTACGCACAG | 0.468 | 0.421 | 0.993 | -0.218 | 0.0629 | 1.44 | -0.588 | -0.126 | 0.487
20 | CTCGAAAGGTTGTGCTCAGGTGAGTATACCAAAC | 0.954 | 1.31 | 0.452 | 0.56 | 0.825 | 2.84 | 0.886 | 0.214 | 0.0434
21 | ATATGTAGGTTAAATCCGGGTCATTCAGGCTATG | 3.23 | 4.91 | 2.25 | 1.1 | 3.3 | 4.46 | 2.71 | 4.63 | 2.5
22 | ACAGACAGGTGAGTCAAGGTAACTCAGCTGGACG | 0.0236 | 0.322 | 0.586 | -0.585 | 0.518 | 3.73 | 0.299 | -0.187 | -0.203
23 | ATCTCTAGGTAAGACTCAGTTCAGTGCAGAACGC | 0.696 | 0.23 | 0.29 | 0.644 | 0.206 | 0.914 | 0.919 | 0.866 | 1.71
24 | CCGAGTAGGTTATGGGGCAATCAGGCAACGGTGA | 1.16 | 0.738 | 0.689 | -0.315 | 0.867 | 0.602 | 0.263 | 0.00491 | 0.0803
25 | AGGACGAGGGCAATGAGTTGATAGCACGGGTGGC | 1.44 | 1.21 | 1.88 | 2.22 | 0.924 | 1.08 | 0.181 | 5.11 | 3.41
26 | TAGCGTAGGTCATGCGGGCCAGTATAGTGTCGGC | 2.91 | 4.14 | 4.63 | 0.594 | 3.78 | 2.27 | -0.424 | 3.33 | 0.141
